Source: PubChem BioAssay
VDR inh: Inhibitors of the vitamin D receptor (VDR): qHTS; VDR-SRC2-3 peptide fluorescence polarization, 2 h; Potency, µM, actives largely listed as inhibitors; actives 0.93% (n = 400,000); AID 504847, 2011
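Fluorescence polarization assay measuring small-molecule disruption of VDR binding to the coregulator peptide SRC2-3. Compounds were pin-transferred (23 nl) into the reagent mix and incubated 2 h at room temperature before reading.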
Tau fibril ThT: qHTS for Inhibitors of Tau Fibril Formation, Thioflavin T Binding | AID 1460, 2008 | recombinant tau K18 P301L, heparin-induced fibrillization, ThT fluorescence | actives 2.1% (n = 270,000) | Microtubule-associated protein tau (Homo sapiens), P10636 | Potency, µM (series often up to 57.4 µM), hits mostly inhibitors; further: nearly all actives have a fitted effect of over 55% in size
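Fibril formation assay: tau K18 P301L at 15 uM with trace Alexa 594 label, heparin inducer 20 uM, pH 7 sodium acetate buffer, 37 C for 6 hr; endpoint ThT signal.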
Tau FP inhib: qHTS for Inhibitors of Tau Fibril Formation, Fluorescence Polarization | Potency, µM (top dose mostly 57.7 µM), hits mostly inhibitors | actives 0.39% (n = 280,000) | K18 P301L tau heparin fibrillization, Alexa594 FP, 6 h | AID 1468, 2008 | Microtubule-associated protein tau (Homo sapiens), P10636; further: nearly all actives have a fitted effect of over 55% in size
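Steps: dispense K18 P301L tau (15 uM plus 0.24 uM Alexa 594 tracer, final) in pH 7 sodium acetate; add compound; add heparin (20 uM final); incubate 6 hr, 37 C; add ThT (30 uM final); after 1 hr ambient, read FP.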
PLK1 PBD block: qHTS for Inhibitors of PLK1-PDB (polo-like kinase 1 - polo-box domain): Primary Screen. Plk1 PBD binding of FITC phosphopeptide, fluorescence polarization. Potency, µM, hits mostly inhibitors. actives 2.8% (n = 360,000). AID 720504, 2013; further: series mostly up to about 57 µM; nearly all actives have a fitted effect of over 65% in size
Target sequence (P53350 whole entry, looked up, the tested form may be a part): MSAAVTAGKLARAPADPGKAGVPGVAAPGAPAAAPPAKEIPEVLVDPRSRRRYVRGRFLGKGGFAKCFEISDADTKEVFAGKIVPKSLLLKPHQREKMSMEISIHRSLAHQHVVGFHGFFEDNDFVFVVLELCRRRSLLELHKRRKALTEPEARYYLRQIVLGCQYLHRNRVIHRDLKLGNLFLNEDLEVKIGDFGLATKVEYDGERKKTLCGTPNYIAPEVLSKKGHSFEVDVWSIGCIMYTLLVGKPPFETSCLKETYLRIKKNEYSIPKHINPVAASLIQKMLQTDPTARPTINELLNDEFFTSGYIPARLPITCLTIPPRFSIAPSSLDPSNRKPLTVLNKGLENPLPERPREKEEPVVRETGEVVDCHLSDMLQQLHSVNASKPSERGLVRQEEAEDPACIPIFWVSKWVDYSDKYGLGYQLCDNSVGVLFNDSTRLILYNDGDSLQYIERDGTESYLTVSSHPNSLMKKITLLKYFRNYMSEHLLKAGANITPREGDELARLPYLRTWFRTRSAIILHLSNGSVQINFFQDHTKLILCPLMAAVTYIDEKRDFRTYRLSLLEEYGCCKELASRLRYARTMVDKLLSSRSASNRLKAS
Sfp inh: qHTS Assay for Inhibitors of Bacillus subtilis Sfp phosphopantetheinyl transferase (PPTase) | Potency, µM, usual class: inhibitors | Biochemical Sfp PPTase activity, qHTS | 4'-phosphopantetheinyl transferase ffp (Bacillus subtilis), Q9F4F7 | actives 3.5% (n = 310,000);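 further: the enzyme is Sfp with the accession as filed and its product quenches rhodamine fluorescence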
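Sfp 15 nM + cpd, 15 min RT; start w/ rhodamine-CoA 5 uM, BHQ-2-YbbR 12.5 uM (final); 50 mM Hepes pH 7.6, 10 mM MgCl2, 0.01% NP-40, 0.01% BSA; read 525/598 nm at 0 and 30 min.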
Tau fluor counter: Counterscreen qHTS for Inhibitors of Tau Fibril Formation, Fluorescence Polarization; actives 0.93% (n = 280,000); tau K18 P301L Alexa594 fluorescence, heparin fibrillization; Potency, µM (titrated, usually from 57.7 µM); further: nearly all actives have a fitted effect of over 55% in size
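Human tau K18 P301L (15 uM unlabeled, 0.24 uM Alexa 594-labeled) in 100 mM sodium acetate pH 7 with 20 uM heparin, 6 hr at 37 C. ThT 30 uM added, 1 hr ambient; Alexa 594 FP and total fluorescence read at 555/632 nm.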
Large screens that a line does not name were inactive; [ ] = remark or other dose. Sampled rows, rich in hits. Any-hit rate of the full collection: about 6%. The call rests on the fitted dose curve; in most records, active means well fitted curve in the direction sought with a large enough effect; inconclusive means small, poorly fitted or top-dose-only effect, or another doubt; inactive means no such curve, though single readings can be large; an effect the other way counts as inactive or inconclusive.

CN(C(=O)COC(=O)CCC(=O)c1ccc(F)cc1)C1CCCCC1	none (no result: Tau fibril ThT, Tau FP inhib, Sfp inh, Tau fluor counter)
[O-]c1c[n+](-c2ccccc2)no1	none (no result: Tau fibril ThT)
CCc1ccc2nc(NC(=O)c3ccc(N4C(=O)CCC4=O)cc3)sc2c1	none
COc1ccc(S(=O)(=O)Nc2ccc3c(c2)OCO3)cc1	Tau FP inhib inconclusive
CCCCCCCCCCCCC(=O)N1CCCC[C@H]1CNC(=O)[C@@H](N)CCCCN	Tau fibril ThT inconclusive, Sfp inh 50µM (no result: PLK1 PBD block)
COC(=O)N1C(=O)[C@@](Cc2ccccc2)(c2ccccc2)N1C(=O)OC	VDR inh inconclusive, PLK1 PBD block 30µM (no result: Tau fibril ThT, Tau FP inhib, Tau fluor counter)
Cc1cccc(OCC(=O)N/N=C\c2cc3c(cc2[N+](=O)[O-])OCO3)c1C	Tau fibril ThT inconclusive, Tau FP inhib inconclusive, Sfp inh 25.1µM, Tau fluor counter inconclusive
O=C1/C(=C/Nc2ccc3c(c2)OCO3)CCc2ccccc21	Tau fibril ThT 1.6µM, Tau FP inhib inconclusive, Sfp inh 35µM, Tau fluor counter 7.9µM[quencher]
Brc1csc(/C=N/Nc2nc3ccccc3s2)c1	Tau fibril ThT inconclusive, Sfp inh inconclusive, Tau fluor counter 7.9µM[quencher]
COc1cccc(CNc2ccccc2O)c1OCc1ccccc1F	Tau fibril ThT inconclusive, Sfp inh 50µM, Tau fluor counter inconclusive
CCOc1ccc(Br)cc1S(=O)(=O)Nc1ccc(C(=O)OCC(=O)Nc2ccc(C#N)cc2)cc1	Tau FP inhib 25µM, Tau fluor counter inconclusive
CCOC(=O)N1C/C(=C\c2ccccc2)C(=O)/C(=C/c2ccccc2)C1	VDR inh inconclusive, Tau fibril ThT 14.1µM, Tau FP inhib inconclusive
O=C(CCSc1ccccn1)c1ccccc1	VDR inh inconclusive, Tau fibril ThT inconclusive, Tau FP inhib inconclusive, PLK1 PBD block inconclusive, Sfp inh 79µM
COC(=O)c1sc2c(c1C)c(=O)n(-c1ccccc1)c(=O)n2CC(=O)Nc1cccc(C)c1	Tau FP inhib inconclusive (no result: PLK1 PBD block, Sfp inh)
O=C(Cc1ccccc1)NC1CC(=O)N(c2ccc3c(c2)OCCO3)C1 (stereo not drawn)	none (no result: PLK1 PBD block, Sfp inh)
Cc1[nH]c2ccccc2c1C(=O)C(=O)N(C)C1CCCCC1	none (no result: Tau fibril ThT, Tau FP inhib, Tau fluor counter)
COc1ccc(N=Cc2[nH]c3ccccc3c2O)cc1	Tau fibril ThT 18µM, Tau FP inhib inconclusive, PLK1 PBD block inconclusive
CCc1ccc(CNC(=O)c2nn(C)c3c2CS(=O)(=O)c2ccccc2-3)cc1	none (no result: Tau fibril ThT, Tau FP inhib, Tau fluor counter)
COc1ccccc1COn1c(=O)c(-c2ccco2)[n+]([O-])c2ccccc21	Tau fibril ThT inconclusive, PLK1 PBD block inconclusive, Sfp inh 50µM
O=C(CSc1nncn1-c1ccccc1)N1CCCC1	none (no result: Tau fibril ThT, Tau FP inhib, Tau fluor counter)
CCOc1ccc(C2C(C(=O)c3ccc(C)o3)=C(O)C(=O)N2c2cc(C)on2)cc1OC (stereo not drawn)	none (no result: Tau fibril ThT, Tau FP inhib, Tau fluor counter)
Nc1cc([N+](=O)[O-])ccc1Nc1ccc(O)cc1	Tau fibril ThT 13µM, Tau FP inhib inconclusive, Sfp inh 56µM, Tau fluor counter 20µM[quencher]
O=C1/C(=C\c2ccccn2)SC(=S)N1c1ccc(S(=O)(=O)Nc2nccs2)cc1	PLK1 PBD block inconclusive, Sfp inh 56.2µM, Tau fluor counter inconclusive (no result: Tau fibril ThT)
CC1=CSC2=NC(=O)/C(=C\c3cccn3-c3ccccc3)C(=N)N12	Sfp inh 10µM
CCOc1ccc(Nc2nc(N)c([N+](=O)[O-])c(NCc3ccccc3)n2)cc1	Tau fibril ThT inconclusive, Tau fluor counter 14µM[quencher]
CCOC(=O)/C(=C/c1ccc(F)cc1)NC(C)=O	none
CCOC(=O)C1(C)CCCN(C(=O)c2ccc(OC)c(OC)c2)C1 (stereo not drawn)	none (no result: VDR inh, Tau fibril ThT, Tau FP inhib, Sfp inh, Tau fluor counter)
O=C(NCCCN1CCOCC1)c1sc2cc(Cl)ccc2c1Cl	none
C[C@H](NC(=O)c1nc[nH]c1C(=O)N[C@@H](Cc1ccccc1)C(=O)OC(C)(C)C)C(=O)OC(C)(C)C	none
O=C(Nc1cccc(NC(=O)c2ccco2)c1)c1cccc(Br)c1	none (no result: Tau fibril ThT, Tau FP inhib, Tau fluor counter)
